How the values were obtained:
Format in all cases: functional
[1] = molecular target: Solute carrier family 2, facilitated glucose transporter member 1 (Homo sapiens) (UniProt P11166); assay: ST_JUDE_LEISH: Cytotoxicity at 2uM final concentration against transgenic Leishmania Mexicana promastigotes LmGLUT1 that are glucose transport deficient and complemented with the human glucose transporter GLUT1. Activity is measured by DNA content using SYBR green in vitro
[2] = molecular target: Hexose transporter 1 (Plasmodium falciparum) (UniProt O97467); assay: ST_JUDE_LEISH: Cytotoxicity at 2uM final concentration against transgenic Leishmania Mexicana promastigotes LmPfHT that are glucose transport deficient and complemented with the Plasmodium falciparum hexose transporter. Activity is measured by DNA content using SYBR green in vitro
[3] = molecular target: Glucose transporter (Leishmania mexicana) (UniProt O61059); assay: ST_JUDE_LEISH: Cytotoxicity at 2uM final concentration against transgenic Leishmania Mexicana promastigotes LmGT2 that are glucose transport deficient and complemented with the L. Mexicana glucose transporter 2. Activity is measured by DNA content using SYBR green in vitro

Sequence of Solute carrier family 2, facilitated glucose transporter member 1 (Homo sapiens) (P11166 whole entry): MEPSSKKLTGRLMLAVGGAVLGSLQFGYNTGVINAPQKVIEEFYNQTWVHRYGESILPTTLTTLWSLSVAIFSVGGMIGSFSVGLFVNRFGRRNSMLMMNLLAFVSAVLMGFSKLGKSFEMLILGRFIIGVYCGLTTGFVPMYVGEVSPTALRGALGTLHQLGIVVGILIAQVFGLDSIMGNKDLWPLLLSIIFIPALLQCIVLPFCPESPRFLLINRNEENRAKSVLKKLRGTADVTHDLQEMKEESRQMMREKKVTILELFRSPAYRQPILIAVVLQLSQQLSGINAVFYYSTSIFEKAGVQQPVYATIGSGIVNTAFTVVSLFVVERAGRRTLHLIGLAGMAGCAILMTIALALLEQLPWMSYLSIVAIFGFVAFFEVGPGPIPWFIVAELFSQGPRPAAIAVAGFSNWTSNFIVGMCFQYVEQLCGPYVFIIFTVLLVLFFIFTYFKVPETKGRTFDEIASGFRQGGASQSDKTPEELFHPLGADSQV

| Compound | inhibition [1] [%] | inhibition [2] [%] | inhibition [3] [%] |
| --- | --- | --- | --- |
| O=C(/C=C/c1ccc(Cl)c(Cl)c1)NCCCCCN1CCC(NC(=O)c2ccc(F)cc2)CC1 | 6.17 | 3.16 | 5.01 |
| CN(C)c1ccc(-c2csc(C(=O)NCC3CCN(CC4CCCCC4)C3)c2)cc1 (centres undefined) | 2.79 | 0.77 | 1.05 |
| Cc1ccccc1CNc1nccc(NCCC(=O)Nc2ccccc2)n1 | 4.53 | 2.1 | 0.01 |
| c1ccc(CN2CCCN(c3ccc4c(c3)CCN(Cc3ccc(-c5ncc[nH]5)cc3)CC4)CC2)cc1 | 2.8 | 3.96 | 0.68 |
| O=S(=O)(c1ccc2ccccc2c1)N1CCCN(Cc2ccc(OCCCN3CCCCC3)cc2)CC1 | 63 | 71.4 | 45.5 |
| CCCCCn1c(Sc2ccc(C#N)c([N+](=O)[O-])c2)nnc1-c1cccc(Cl)c1 | 5.58 | 6.17 | -0.77 |
| Cc1c(C)n(Cc2ccccc2)c2ncnc(OC3CCN(CC(=O)NCC4CC4)CC3)c12 | 1.84 | 0.12 | 0.21 |
| CCOc1cc(C(=O)NCc2ccc(Cl)c(Cl)c2)ccc1-c1nc2cc(Cl)ccc2[nH]1 | -0.85 | 2.33 | 7.21 |
| OC(CNCc1ccccc1Oc1ccccc1)c1cccc(C(F)(F)F)c1 (centres undefined) | 3.95 | 2.2 | 0.07 |
| CCn1c(=O)c(C(=O)Nc2cc(Cl)c(OC)cc2OC)nc2ccccc21 | 11.7 | 9.32 | 10.5 |
| Fc1ccc(-c2cc3ncnc(N4CCN(CCN5CCCC5)CC4)c3s2)cc1 | 14.6 | 12.9 | 11.1 |
| O=C(Cc1cccc(O)c1)NCC(Cc1ccc(O)cc1)c1ccccc1 (centres undefined) | 0.64 | -0.06 | 0.22 |
| COc1cc2c(cc1C(F)(F)F)N(C(=O)Nc1cc(OC(F)(F)F)cc(-c3cccnc3)c1)CC2 | -0.39 | 1.79 | -0.44 |
| O=C(Nc1ccc(F)cc1)NC1CCN(c2ccnc3cc(Cl)ccc23)CC1 | 3.63 | 3.1 | 1.68 |
| Cc1cc(C2CCN(CCCCNC(=O)c3ccc(-c4ccc(C(F)(F)F)cc4)cc3)CC2)c(C)cc1OCC(N)=O | 0.54 | 1.14 | 0.73 |
| COc1ccc(C2CC(c3ccccc3O)=NN2C(=O)c2ccco2)cc1OC (centres undefined) | 0.86 | 1.48 | -2.92 |
| Cn1cncc1C(=O)Nc1cccc(-c2ccc(-c3nc4ccccc4[nH]3)cc2)c1 | -2.56 | -2.33 | -0.9 |

| Compound | inhibition [1] [%] | inhibition [2] [%] | inhibition [3] [%] |
| --- | --- | --- | --- |
| C[C@H](Cc1ccc(CCc2ccc(C[C@@H](C)NC[C@H](O)c3cccc(Cl)c3)cc2)cc1)NC[C@H](O)c1cccc(Cl)c1 | 59.1 | 10.7 | 58.5 |
| COc1ccc(-c2ccc(NC(=O)c3ccc(Cl)cc3)cc2)cc1CN(C)CCO | 4.1 | 3.45 | -0.68 |
| COc1cc2ccccc2c(CNCCCCCCNCc2c(OC)c(OC)cc3ccccc23)c1OC | 4.39 | 3.44 | 1.23 |
| O=C(Nc1cccc(C(F)(F)F)c1)N1CCOC(CCN2CCC3(CCc4ccccc43)CC2)(c2ccc(Cl)c(Cl)c2)C1 (centres undefined) | 5.08 | 4.51 | 2.55 |
| CN1CCN(Cc2cccc(Nc3nccc(Nc4ccc(Oc5ccccc5)cc4)n3)c2)CC1 | 1.89 | 7.05 | 5.8 |
| CCOc1cc(C=NNc2nc(C)cc(-n3nc(C)cc3C)n2)ccc1O | 1.32 | -0.22 | 3.45 |
| COc1cc(C2=NN(S(=O)(=O)c3c(C)cc(C)cc3C)CCCC2)ccc1Cl | 4.03 | 3.46 | 3.33 |
| CC(C)CCNc1nc(NCCc2ccccc2)c2cc(O)ccc2n1 | 7.05 | 3.99 | -2.18 |
| CCc1nc(N)nc(N)c1-c1ccc(Cl)cc1 | 2.26 | 3.31 | 3.36 |
| Cn1nc(-c2cccc(CN[C@@H]3CCc4ccc(O)cc43)c2)c2cnc(NCCCN3CCCC3)nc21 | 11.2 | 4.83 | 4.3 |
| CCOc1cc(C(=O)NC2CC(C)(C)NC(C)(C)C2)ccc1-c1nc2cc(Cl)ccc2[nH]1 | 1.25 | 1.71 | 1.1 |
| Cc1cc(C(F)(F)F)n2nc(C3CCN(Cc4cc(C)c(O)c(C)c4)C3)cc2n1 (centres undefined) | 4.53 | 3.54 | -0.59 |
| COc1ccc2ncc(F)c([C@H](O)CN3CCC(NCc4ccc5c(c4)OCCO5)CC3)c2c1 | 4.19 | 2.23 | 1.28 |
| COc1ccc(CNCC2CCC(CNCCc3ccccc3)CC2)cc1Cl (centres undefined) | 1.1 | 2.42 | 2.3 |
| COc1ccccc1Cc1c(C)nc2nc(N)nc(N)c2c1C | 6.33 | 4.07 | 7.13 |
| CC(C)(C)NCCN(Cc1ccc(-c2ccc(C(F)(F)F)cc2)cc1)C(=O)Cn1c(CCc2cccc(F)c2F)nc(=O)c2ccccc21 | 3 | 5 | 1.15 |

— ChEMBL document CHEMBL3433997, “St. Jude Leishmania screening dataset” (2016)
